# About 83,000 compounds went through this panel and 20% of them were active in at least one assay; those are over-represented in the sample as a whole.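 The test compound was applied at a single concentration to cells in 96-well plates for 48 hours, and percent growth was recorded.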 Active and inactive are the calls of the source. How the source made its calls: active means growth percent below 10; inactive means the rest.
# Test system: U251 CNS
# Experiment: NCI-60 one-dose screen, 48 h (100 = growth as untreated, 0 = no growth, -100 = all killed)
# Conditions: 10 µM unless noted
row,Structure (SMILES),growth
1,O=C1C(Cl)=C(NCCCCCCNC2=C(Cl)C(=O)c3ccccc3C2=O)C(=O)c2ccccc21,89.9% (inactive)
2,O=C1c2c(c3c4ccccc4[nH]c3c3ccc4ccccc4c23)C(=O)N1CCN1CCNCC1,-11.2% (active)
3,COc1ccccc1CNc1c2ccccc2nc2ccccc12,38.6% (inactive)

# Test system: PC-3 prostate
# Experiment: as above
# Conditions: 10 µM unless noted
row,Structure (SMILES),growth
1,COc1cc2c(c(OC)c1OC)CCC(c1cccc(NC(=O)c3ccc(Br)cc3)c1)O2 (configuration not stated),60.5% (inactive)
2,N#Cc1nc(-c2ccc(F)cc2)oc1S(=O)(=O)N1CCCCC1,92.1% (inactive)
3,Clc1ccc(/C=N\N=C\c2ccc(Cl)c(Cl)c2)cc1Cl,71% (inactive)
4,C1CCC([PH+](C2CCCCC2)C2CCCCC2[PH+](C2CCCCC2)C2CCCCC2)CC1.[Au].[CH-]1CCCCC1C1CCCC[N-]1 (configuration not stated),-16.7% (active)
5,Cn1c(=O)c2nc(/C=C/c3ccccc3)c(=O)[nH]c2n(C)c1=S,102% (inactive)
6,COc1ccc(/C=C(\C#N)n2nnc3cc(Cl)ccc32)cc1,18.8% (inactive)
7,O=C(CN1C(=O)NC2NC(=O)NC21)N/N=C/c1ccccc1[N+](=O)[O-] (configuration not stated),101% (inactive)
8,CCN(CC)CC(O)COc1c(Br)c(Br)c(Br)c2c1OC(C)(C)C2 (configuration not stated),78.1% (inactive)
9,CCCNc1nc2ccccc2c2c1S(=O)(=O)c1ccc(Cl)cc1C2=O,25.1% (inactive)
10,CS(=O)(=O)Nc1cncc(-c2ccc3ncnc(Nc4cncc(Cl)c4)c3c2)c1,84.7% (inactive)
11,CN(C)c1ccc(C(=O)OCCCCCCl)cc1,87.1% (inactive)
12,CN(C)c1ccc(-c2c(C#N)c(N)nn2C(=O)c2ccc(NC(=O)c3ccccn3)cc2)cc1,77.4% (inactive)
13,COCCn1cc(-c2csc(-c3cn(C)c4ccc(Br)cc34)n2)c2cccnc21,38.1% (inactive)
14,CC1(C)COB(OCC(C)(C)COB2OCC(C)(C)CO2)OC1,94.2% (inactive)
15,Cc1c[n+](Cc2ccc3ccccc3c2)cn1Cc1ccc2ccccc2c1,10.3% (inactive)
16,Cn1cc(-c2csc(-c3c[nH]c4ccccc34)n2)c2cnccc21,48.4% (inactive)
17,CCOC(=O)C#Cc1c(C(=O)OCC)nnn1Cc1ccc([N+](=O)[O-])cc1,72.7% (inactive)

row,Structure (SMILES),growth
1,CCn1cc(C(=O)O)c(=O)c2cc(F)c(N3CCN(CC(=O)Nc4ccc(S(=O)(=O)Nc5nccc(C)n5)cc4)C(C)C3)c(F)c21 (configuration not stated),98% (inactive)
2,C=C1C(=O)O[C@H]2[C@H]1CC/C(COC(=O)/C=C\C(=O)NCc1ccc(Cn3c(=O)sn(CCI)c3=O)cc1)=C\CC[C@@]1(C)O[C@@H]21,69% (inactive)
3,CC1CN(S(=O)(=O)c2oc(-c3ccc(Cl)cc3)nc2C#N)CC(C)O1 (configuration not stated),90.2% (inactive)
4,Cc1ccc(C)n1-c1ccccc1-n1c(C)ccc1C,98.7% (inactive)
5,CCCCCCC12CCC(=O)N1CCc1cncn12 (configuration not stated),98.3% (inactive)
6,CNC(=O)c1[nH]cc(-c2ccc(OC)cc2)c1-c1cc(OC)c2c(c1OC)OCO2,92.1% (inactive)
7,C#Cc1c2c(c(OC)c3c1OCO3)[C@H]([C@H]1OC(=O)c3c1ccc(OC)c3OC)N(C)CC2,76.5% (inactive)
8,C=CCc1c(O)c(C(=O)/C=C/c2ccccc2)c(OC)c2ccoc12,33.9% (inactive)
9,O=S(=O)(Nc1ccc(F)cc1F)c1ccc(-c2cnc(C3CC3)o2)cc1,42.5% (inactive)
10,CN1CCN(c2cc(Nc3cc(C4CC4)[nH]n3)nc(Nc3ccc(CC(=O)NCc4cccc(F)c4)cc3)n2)CC1,47.4% (inactive)
11,CC(C)(C)[Si](C)(C)OC1[C@@H](CNC(=O)NC(=O)NC(N)=O)O[C@@H](n2cnc3c(NC(=O)Nc4ccccc4)ncnc32)[C@H]1O[Si](C)(C)C(C)(C)C (some centres not stated),41.5% (inactive)
12,COc1ccc(OC)c(-c2nc(SCC(=O)c3ccc(C#N)cc3)[nH]c(=O)c2C#N)c1,94.5% (inactive)
13,COc1ccc(C(C)=O)cc1S(=O)(=O)Nc1c(N)nc(SC)[nH]c1=O,104% (inactive)
14,CCOC(=O)C1=C(N)Oc2c(sc3c(F)cccc23)C1c1ccc(O)cc1 (configuration not stated),26% (inactive)
15,CCNCCNc1cc(-c2ccc(C(F)(F)F)cc2)c(C#N)c2nc3ccccc3n12,-72.6% (active)
16,Cn1cc(-c2ccc3nc(-c4ccc(CC(=O)ONc5cc(C(C)(C)C)on5)cc4)cnc3c2)cn1,34.8% (inactive)
17,Cn1cc(C(=O)c2nc(-c3c[nH]c4ccccc34)no2)c2cc(F)ccc21,41.9% (inactive)
